Binding signal data for 1 sequence are collected here from article PMC7862700, “An all-to-all approach to the identification of sequence-specific readers for epigenetic DNA modifications on cytosine”.

What all share (experiment): DAPPL (digital affinity profiling via proximity ligation, sequencing); 10 mM Tris-HCl pH 7.5, 50 mM NaCl, 1 mM DTT, 4% glycerol, room temperature, 30 min; GST-TFs on glutathione beads, 16-mer random dsDNA library, 0.1% formaldehyde crosslink after washing; high values mean tight binding
One assay concerns the target T1, FEV (Homo sapiens, UniProt Q99581 1-238).
T1 sequence: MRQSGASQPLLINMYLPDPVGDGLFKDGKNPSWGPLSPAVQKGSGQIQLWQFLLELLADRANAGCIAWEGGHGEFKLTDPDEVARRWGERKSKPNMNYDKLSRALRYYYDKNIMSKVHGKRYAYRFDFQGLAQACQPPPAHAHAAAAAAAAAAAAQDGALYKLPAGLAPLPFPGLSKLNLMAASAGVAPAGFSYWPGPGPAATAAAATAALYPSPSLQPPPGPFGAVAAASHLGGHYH
The note with it: protein: recombinant; tags: N-terminal GST; dsDNA, one strand shown. In short, it runs like this:
(§1)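 Binding signal is given per hexamer as its read frequency for a factor divided by its frequency in the tag-only sample. GST-fused human transcription factors were expressed in yeast, captured on glutathione beads, barcoded with DNA and pooled with that sample, then incubated with 200 nmole of a 16-mer random double-stranded DNA library in Tris/NaCl/DTT/glycerol buffer for 30 min at room temperature. The pools were then washed, crosslinked, proximity-ligated, amplified by PCR and sequenced on an Illumina NextSeq500.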

In the next assay the target is ETV5 (Homo sapiens, UniProt P41161 1-510). The note with it: protein: recombinant; tags: N-terminal GST; dsDNA, one strand shown. An outline of the steps: as §1
For a further assay, the target named is HSF1 (Homo sapiens, UniProt Q00613 1-529). The conditions noted are these: protein: recombinant; tags: N-terminal GST; chain copies: 3; dsDNA, one strand shown. In short, it runs like this:
as §1

In another assay the target is T2, SPIC (Homo sapiens, UniProt Q8N5J4 1-248).
T2 sequence: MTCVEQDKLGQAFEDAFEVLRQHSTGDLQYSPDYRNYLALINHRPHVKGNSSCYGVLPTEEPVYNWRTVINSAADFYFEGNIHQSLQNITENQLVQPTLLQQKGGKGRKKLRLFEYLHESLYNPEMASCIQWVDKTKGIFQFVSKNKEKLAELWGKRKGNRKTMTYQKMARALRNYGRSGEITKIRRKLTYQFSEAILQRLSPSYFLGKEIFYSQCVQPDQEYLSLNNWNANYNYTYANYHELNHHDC
The note with it: protein: recombinant; tags: N-terminal GST; dsDNA, one strand shown. In short, it runs like this: as §1

Another assay deals with ELF4 (Homo sapiens, UniProt Q99607 1-663). The note with it: protein: recombinant; tags: N-terminal GST; dsDNA, one strand shown. In short, it runs like this:
as §1

The target of another assay is T3, ELK4 (Homo sapiens, UniProt P28324-2 1-405).
T3 sequence: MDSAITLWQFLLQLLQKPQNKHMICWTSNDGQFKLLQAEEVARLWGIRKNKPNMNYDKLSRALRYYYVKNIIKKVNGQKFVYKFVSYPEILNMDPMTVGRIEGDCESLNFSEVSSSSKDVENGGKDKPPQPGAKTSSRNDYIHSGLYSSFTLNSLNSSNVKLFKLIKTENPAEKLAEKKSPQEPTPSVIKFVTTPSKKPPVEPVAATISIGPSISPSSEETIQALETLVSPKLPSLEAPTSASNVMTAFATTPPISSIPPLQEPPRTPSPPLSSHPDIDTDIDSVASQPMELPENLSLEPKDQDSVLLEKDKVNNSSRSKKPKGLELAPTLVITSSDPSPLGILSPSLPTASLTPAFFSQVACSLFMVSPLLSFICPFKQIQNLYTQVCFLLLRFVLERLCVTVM
The conditions noted are these: protein: recombinant; tags: N-terminal GST; dsDNA, one strand shown. An outline of the steps:
as §1

The target of another assay is T4, ETV2 (Homo sapiens, UniProt O00321 1-342).
T4 sequence: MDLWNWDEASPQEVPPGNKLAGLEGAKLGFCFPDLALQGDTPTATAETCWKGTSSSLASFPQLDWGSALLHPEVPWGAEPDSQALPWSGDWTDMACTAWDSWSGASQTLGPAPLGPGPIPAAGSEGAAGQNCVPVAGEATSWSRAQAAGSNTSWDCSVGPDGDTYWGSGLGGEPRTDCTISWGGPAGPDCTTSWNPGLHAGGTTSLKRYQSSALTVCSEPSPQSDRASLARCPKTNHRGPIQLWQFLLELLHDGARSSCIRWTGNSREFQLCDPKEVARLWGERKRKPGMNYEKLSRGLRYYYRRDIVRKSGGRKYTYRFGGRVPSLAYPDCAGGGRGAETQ
The note with it: protein: recombinant; tags: N-terminal GST; dsDNA, one strand shown. In short, it runs like this:
as §1

The target of another assay is T5, ELF3 (Homo sapiens, UniProt P78545 1-371).
T5 sequence: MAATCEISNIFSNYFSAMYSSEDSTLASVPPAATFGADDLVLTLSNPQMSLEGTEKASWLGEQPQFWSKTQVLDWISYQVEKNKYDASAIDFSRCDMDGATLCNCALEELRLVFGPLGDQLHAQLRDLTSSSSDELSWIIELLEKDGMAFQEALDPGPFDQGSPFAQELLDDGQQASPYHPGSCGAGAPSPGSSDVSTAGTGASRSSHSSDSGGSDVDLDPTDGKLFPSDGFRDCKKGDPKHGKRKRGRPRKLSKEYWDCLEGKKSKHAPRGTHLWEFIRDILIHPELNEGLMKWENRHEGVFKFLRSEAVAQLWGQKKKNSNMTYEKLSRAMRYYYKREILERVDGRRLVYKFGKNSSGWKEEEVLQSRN
The note with it: protein: recombinant; tags: N-terminal GST; dsDNA, one strand shown. In short, it runs like this:
as §1

The next assay addresses CRX (Homo sapiens, UniProt O43186 1-299). The note with it: protein: recombinant; tags: N-terminal GST; dsDNA, one strand shown. An outline of the steps:
as §1

A further assay addresses ETV1 (Homo sapiens, UniProt P50549 1-477). The conditions noted are these: protein: recombinant; tags: N-terminal GST; dsDNA, one strand shown. In short, it runs like this:
as §1

The next assay deals with T6, ERF (Homo sapiens, UniProt P50548 1-548).
T6 sequence: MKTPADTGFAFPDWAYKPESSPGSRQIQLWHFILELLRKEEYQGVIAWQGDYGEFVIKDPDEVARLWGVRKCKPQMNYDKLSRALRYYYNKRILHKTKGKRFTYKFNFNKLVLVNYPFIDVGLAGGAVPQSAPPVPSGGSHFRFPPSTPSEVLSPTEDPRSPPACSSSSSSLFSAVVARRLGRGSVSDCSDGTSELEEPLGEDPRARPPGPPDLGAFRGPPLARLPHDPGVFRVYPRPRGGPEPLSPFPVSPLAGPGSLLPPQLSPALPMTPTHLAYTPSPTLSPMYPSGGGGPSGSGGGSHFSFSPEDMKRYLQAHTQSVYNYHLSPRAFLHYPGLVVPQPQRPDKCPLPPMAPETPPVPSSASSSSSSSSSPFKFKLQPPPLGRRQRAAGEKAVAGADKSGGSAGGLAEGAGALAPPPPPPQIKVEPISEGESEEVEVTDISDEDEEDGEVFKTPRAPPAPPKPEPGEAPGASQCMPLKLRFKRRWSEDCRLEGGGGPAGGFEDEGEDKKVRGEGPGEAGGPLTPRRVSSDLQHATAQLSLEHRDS
The conditions noted are these: protein: recombinant; tags: N-terminal GST; dsDNA, one strand shown. An outline of the steps: as §1

In a further assay the target is T7, ETV3L (Homo sapiens, UniProt Q6ZN32 1-361).
T7 sequence: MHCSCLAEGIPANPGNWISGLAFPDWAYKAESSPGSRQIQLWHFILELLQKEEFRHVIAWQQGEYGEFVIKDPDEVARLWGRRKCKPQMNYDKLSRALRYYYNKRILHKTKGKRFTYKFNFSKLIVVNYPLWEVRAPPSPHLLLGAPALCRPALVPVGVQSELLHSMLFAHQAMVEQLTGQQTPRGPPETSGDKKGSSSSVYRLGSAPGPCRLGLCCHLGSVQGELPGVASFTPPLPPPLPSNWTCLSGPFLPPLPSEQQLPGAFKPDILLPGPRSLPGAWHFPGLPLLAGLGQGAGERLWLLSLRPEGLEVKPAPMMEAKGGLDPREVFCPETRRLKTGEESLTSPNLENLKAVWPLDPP
The conditions noted are these: protein: recombinant; tags: N-terminal GST; dsDNA, one strand shown. In short, it runs like this: as §1

In another assay the target is T8, ETS2 (Homo sapiens, UniProt P15036 1-469).
T8 sequence: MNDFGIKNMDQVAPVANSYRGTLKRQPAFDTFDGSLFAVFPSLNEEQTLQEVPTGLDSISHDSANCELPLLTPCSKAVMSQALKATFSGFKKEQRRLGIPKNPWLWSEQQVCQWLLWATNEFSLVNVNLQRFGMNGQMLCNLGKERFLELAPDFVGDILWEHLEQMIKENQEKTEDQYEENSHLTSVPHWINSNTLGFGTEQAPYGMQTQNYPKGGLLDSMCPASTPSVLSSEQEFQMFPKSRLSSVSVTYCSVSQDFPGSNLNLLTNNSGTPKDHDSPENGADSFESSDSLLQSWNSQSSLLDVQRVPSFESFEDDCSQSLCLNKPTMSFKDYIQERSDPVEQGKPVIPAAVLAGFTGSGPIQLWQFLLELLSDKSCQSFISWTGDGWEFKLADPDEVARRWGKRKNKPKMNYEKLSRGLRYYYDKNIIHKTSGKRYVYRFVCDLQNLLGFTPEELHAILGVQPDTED
The note with it: protein: recombinant; tags: N-terminal GST; dsDNA, one strand shown. An outline of the steps: as §1

The next assay concerns the target T9, SPDEF (Homo sapiens, UniProt O95238 1-335).
T9 sequence: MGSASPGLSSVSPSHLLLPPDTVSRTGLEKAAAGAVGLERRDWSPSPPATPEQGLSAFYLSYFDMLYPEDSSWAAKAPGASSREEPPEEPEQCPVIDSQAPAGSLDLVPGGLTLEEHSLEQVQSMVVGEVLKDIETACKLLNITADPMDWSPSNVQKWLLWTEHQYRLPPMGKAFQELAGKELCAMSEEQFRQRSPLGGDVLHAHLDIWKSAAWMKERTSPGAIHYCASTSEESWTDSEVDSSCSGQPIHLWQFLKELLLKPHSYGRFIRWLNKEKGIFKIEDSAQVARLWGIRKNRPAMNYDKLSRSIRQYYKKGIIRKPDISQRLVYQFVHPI
The conditions noted are these: protein: recombinant; tags: N-terminal GST; dsDNA, one strand shown. In short, it runs like this:
as §1

The target in the next assay is T10, ETV7 (Homo sapiens, UniProt Q9Y603 1-341).
T10 sequence: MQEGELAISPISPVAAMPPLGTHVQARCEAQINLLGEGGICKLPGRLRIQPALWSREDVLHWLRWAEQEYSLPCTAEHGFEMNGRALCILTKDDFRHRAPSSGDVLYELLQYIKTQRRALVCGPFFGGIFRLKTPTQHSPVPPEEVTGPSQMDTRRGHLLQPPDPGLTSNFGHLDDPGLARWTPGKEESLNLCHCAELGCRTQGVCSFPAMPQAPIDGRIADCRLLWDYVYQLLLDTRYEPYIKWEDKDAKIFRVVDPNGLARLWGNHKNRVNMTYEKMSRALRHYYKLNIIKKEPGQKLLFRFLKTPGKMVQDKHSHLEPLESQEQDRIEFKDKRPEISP
The conditions noted are these: protein: recombinant; tags: N-terminal GST; dsDNA, one strand shown. An outline of the steps:
as §1

The target of another assay is T11, ELF5 (Homo sapiens, UniProt Q9UKW6-2 1-255).
T11 sequence: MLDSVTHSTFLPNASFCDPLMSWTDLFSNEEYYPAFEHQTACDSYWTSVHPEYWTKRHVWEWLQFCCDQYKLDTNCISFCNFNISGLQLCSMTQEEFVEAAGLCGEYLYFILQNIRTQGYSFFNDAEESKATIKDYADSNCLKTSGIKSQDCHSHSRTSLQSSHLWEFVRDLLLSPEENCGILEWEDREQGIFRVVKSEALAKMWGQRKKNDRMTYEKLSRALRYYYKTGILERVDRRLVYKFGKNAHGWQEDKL
The note with it: protein: recombinant; tags: N-terminal GST; dsDNA, one strand shown. An outline of the steps: as §1

In another assay the target is T12, ETV3 (Homo sapiens, UniProt P41162-2 1-143).
T12 sequence: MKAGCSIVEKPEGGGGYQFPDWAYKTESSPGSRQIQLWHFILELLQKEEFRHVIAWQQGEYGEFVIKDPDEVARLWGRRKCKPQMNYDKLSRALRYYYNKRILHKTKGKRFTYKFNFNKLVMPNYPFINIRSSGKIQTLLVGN
The conditions noted are these: protein: recombinant; tags: N-terminal GST; dsDNA, one strand shown. An outline of the steps:
as §1

The target in the next assay is ETV6 (Homo sapiens, UniProt P41212 1-452). The note with it: protein: recombinant; tags: N-terminal GST; dsDNA, one strand shown. An outline of the steps: as §1
ETV6, sequence (P41212 whole entry): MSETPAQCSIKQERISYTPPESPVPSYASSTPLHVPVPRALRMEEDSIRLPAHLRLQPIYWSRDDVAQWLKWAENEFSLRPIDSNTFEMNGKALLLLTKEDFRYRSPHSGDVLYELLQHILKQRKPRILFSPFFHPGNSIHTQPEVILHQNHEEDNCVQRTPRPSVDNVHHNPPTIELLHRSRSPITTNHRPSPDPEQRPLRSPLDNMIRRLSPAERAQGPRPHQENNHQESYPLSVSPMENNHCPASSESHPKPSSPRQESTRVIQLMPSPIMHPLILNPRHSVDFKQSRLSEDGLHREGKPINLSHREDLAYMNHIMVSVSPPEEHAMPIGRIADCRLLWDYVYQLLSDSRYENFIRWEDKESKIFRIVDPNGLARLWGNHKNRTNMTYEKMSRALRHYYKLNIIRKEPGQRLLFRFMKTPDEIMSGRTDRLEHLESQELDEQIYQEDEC

ELF4, sequence (Q99607 whole entry): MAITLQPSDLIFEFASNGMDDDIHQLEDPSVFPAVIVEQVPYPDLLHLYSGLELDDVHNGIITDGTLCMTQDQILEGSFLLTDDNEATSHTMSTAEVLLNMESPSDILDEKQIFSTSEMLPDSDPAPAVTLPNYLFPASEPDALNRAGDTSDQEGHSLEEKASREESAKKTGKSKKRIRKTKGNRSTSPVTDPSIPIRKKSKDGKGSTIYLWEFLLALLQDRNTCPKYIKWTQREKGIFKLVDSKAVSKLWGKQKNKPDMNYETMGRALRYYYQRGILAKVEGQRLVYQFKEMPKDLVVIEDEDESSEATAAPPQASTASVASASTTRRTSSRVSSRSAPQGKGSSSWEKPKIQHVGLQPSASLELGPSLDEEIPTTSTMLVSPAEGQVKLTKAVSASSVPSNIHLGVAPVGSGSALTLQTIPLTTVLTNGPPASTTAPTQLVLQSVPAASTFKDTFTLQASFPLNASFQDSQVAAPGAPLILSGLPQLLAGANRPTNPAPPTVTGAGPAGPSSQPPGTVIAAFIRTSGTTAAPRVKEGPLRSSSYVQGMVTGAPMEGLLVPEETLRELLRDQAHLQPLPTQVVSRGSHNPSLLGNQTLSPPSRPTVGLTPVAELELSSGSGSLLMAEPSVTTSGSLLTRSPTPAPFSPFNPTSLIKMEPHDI
HSF1, sequence (Q00613 whole entry): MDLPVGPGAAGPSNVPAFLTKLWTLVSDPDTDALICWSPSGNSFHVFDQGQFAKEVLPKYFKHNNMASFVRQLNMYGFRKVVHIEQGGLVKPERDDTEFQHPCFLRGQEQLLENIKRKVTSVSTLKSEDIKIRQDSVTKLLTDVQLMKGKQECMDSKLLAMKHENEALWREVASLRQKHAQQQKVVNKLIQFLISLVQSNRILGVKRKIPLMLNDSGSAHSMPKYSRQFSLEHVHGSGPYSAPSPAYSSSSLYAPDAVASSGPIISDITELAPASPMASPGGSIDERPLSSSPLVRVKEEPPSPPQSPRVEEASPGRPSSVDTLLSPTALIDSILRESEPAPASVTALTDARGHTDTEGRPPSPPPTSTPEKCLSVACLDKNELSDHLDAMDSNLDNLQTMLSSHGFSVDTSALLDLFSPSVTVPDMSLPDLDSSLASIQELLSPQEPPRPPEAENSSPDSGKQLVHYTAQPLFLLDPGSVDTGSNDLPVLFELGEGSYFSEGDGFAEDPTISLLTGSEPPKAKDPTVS
ETV5, sequence (P41161 whole entry): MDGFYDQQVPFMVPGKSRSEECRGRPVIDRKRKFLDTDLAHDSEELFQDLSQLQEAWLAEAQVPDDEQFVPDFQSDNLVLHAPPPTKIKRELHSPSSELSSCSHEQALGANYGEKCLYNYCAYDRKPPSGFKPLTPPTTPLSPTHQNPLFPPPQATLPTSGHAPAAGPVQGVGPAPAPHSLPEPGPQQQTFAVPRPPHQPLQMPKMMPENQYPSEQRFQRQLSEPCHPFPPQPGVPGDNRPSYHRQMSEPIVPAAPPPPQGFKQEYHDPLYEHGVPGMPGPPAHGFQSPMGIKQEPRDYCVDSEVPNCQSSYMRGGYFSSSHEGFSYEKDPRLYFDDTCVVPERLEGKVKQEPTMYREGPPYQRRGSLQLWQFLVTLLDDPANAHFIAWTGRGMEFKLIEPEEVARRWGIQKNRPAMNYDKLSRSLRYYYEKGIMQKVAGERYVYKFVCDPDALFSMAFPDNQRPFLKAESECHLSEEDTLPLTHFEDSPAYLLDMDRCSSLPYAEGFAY
CRX, sequence (O43186 whole entry): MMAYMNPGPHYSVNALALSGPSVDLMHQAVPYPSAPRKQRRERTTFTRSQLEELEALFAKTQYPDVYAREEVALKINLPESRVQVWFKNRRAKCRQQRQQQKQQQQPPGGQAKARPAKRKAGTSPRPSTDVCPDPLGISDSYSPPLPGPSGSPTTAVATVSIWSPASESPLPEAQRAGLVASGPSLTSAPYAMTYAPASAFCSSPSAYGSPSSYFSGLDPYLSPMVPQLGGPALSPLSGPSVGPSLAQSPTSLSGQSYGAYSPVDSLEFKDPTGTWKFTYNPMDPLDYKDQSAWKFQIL
ETV1, sequence (P50549 whole entry): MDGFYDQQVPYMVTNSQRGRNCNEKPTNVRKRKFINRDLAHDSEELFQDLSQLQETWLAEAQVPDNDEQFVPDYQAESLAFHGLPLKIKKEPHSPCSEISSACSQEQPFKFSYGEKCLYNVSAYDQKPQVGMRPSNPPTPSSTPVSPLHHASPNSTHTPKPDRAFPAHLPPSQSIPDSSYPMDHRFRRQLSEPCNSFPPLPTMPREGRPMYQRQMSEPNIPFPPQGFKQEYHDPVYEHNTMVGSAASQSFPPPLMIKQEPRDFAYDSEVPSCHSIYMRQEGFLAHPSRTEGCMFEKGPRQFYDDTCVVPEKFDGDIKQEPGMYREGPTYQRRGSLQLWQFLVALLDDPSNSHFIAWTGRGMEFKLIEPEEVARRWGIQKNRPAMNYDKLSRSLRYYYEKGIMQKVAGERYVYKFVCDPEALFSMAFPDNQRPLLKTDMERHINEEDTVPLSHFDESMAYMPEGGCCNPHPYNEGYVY

Take AATGAG: the binding signal was 1.14 fold enrichment (6-mer frequency, TF over GST control) with FEV; 1.17 fold enrichment (6-mer frequency, TF over GST control) with ETV5; 1.05 fold enrichment (6-mer frequency, TF over GST control) in the assay with HSF1; 1.31 fold enrichment (6-mer frequency, TF over GST control) in the assay with SPIC; 1.14 fold enrichment (6-mer frequency, TF over GST control) in the assay with ELF4; 1.14 fold enrichment (6-mer frequency, TF over GST control) with ELK4. Moreover, the binding signal in the assay with ETV2 was 1.46 fold enrichment (6-mer frequency, TF over GST control); with ELF3, 1.25 fold enrichment (6-mer frequency, TF over GST control); with CRX it was 1.08 fold enrichment (6-mer frequency, TF over GST control); with ETV1, 1.21 fold enrichment (6-mer frequency, TF over GST control); with ERF it was 1.2 fold enrichment (6-mer frequency, TF over GST control); with ETV3L, 1.1 fold enrichment (6-mer frequency, TF over GST control). Besides, the binding signal was 1.2 fold enrichment (6-mer frequency, TF over GST control) in the assay with ETS2; 1.01 fold enrichment (6-mer frequency, TF over GST control) with SPDEF; 1.15 fold enrichment (6-mer frequency, TF over GST control) with ETV7; 1.17 fold enrichment (6-mer frequency, TF over GST control) with ELF5; 1.13 fold enrichment (6-mer frequency, TF over GST control) with ETV3; 1.32 fold enrichment (6-mer frequency, TF over GST control) in the assay with ETV6.
